Measured values: ChEMBL document CHEMBL4296182, “CO-ADD screening of NIH NCI Diversity Set V”
For part of these data: Potency and affinity values are given separately.

Assays:
[1] = test system: Staphylococcus aureus; test: Antibacterial activity against Staphylococcus aureus MRSA ATCC 43300 (CO-ADD:GP_020); MIC in CAMBH media using NBS plates, by Resazurin F(560/590); format: functional; settings: Concentration 20 uM, ASSAY_TEST Inhibition of Bacterial Growth, detection method Resazurin, Fluorescence (ex560/em590), MEDIA CAMHB, plate type 384well, CORNING #3640, time 18 hr
[2] = test system: Acinetobacter baumannii; test: Antibacterial activity against Acinetobacter baumannii ATCC 19606 (CO-ADD:GN_034); MIC in CAMBH media using NBS plates, by Resazurin F(560/590); format: functional; settings: Concentration 20 uM, ASSAY_TEST Inhibition of Bacterial Growth, detection method Resazurin, Fluorescence (ex560/em590), MEDIA CAMHB, plate type 384well, CORNING #3640, time 18 hr
[3] = test system: Escherichia coli; test: Antibacterial activity against Escherichia coli ATCC 25922 (CO-ADD:GN_001); MIC in CAMBH media using NBS plates, by Resazurin F(560/590); format: functional; settings: Concentration 20 uM, ASSAY_TEST Inhibition of Bacterial Growth, detection method Resazurin, Fluorescence (ex560/em590), MEDIA CAMHB, plate type 384well, CORNING #3640, time 18 hr
[4] = test system: Klebsiella pneumoniae; settings: Concentration 20 uM; ASSAY_TEST Inhibition of Bacterial Growth; detection method Absorption (OD600); MEDIA CAMHB; plate type 384well; NBS; CORNING #3640; time 18 hr
[5] = test system: Candida albicans; settings: 20 µM
[6] = test system: Cryptococcus neoformans; settings: Concentration 20 uM; ASSAY_TEST Inhibition of Fungal Growth; detection method Resazurin; Absorption (OD600-OD570); plate type 384well; NBS; CORNING #3640

Row | SMILES | Inhibition [1] | Inhibition [2] | Inhibition [3] | Inhibition [4] | Inhibition [5] | Inhibition [6]
1 | O=C(Nc1cccc2ccccc12)c1cc2c(cc1Br)OCO2 | 5.22% | 3.29% | 17.42% | 10.46% | 2.94% | -19.33%
2 | CCNc1ccccc1C(=O)O | 19.64% | -10.34% | 13.74% | 16.83% | 5.51% | 2.27%
3 | O=[N+]([O-])c1ccc(/C=C\c2ccncc2)cc1 | -4.43% | 17.7% | -9.25% | 16.94% | 3.43% | -1.17%
4 | COc1cccc2nc3cc(C)c(C)cc3nc12 | 20.84% | 3.71% | 12.65% | 1.37% | 1.48% | -8.3%
5 | N#Cc1nnn2c1nc(N)c1c(Cl)cccc12 | 11.84% | 9.93% | 2.46% | 14.13% | 1.33% | -4.78%
6 | CCCCCCC(C)OC(=O)c1ccccc1C(=O)O (stereo unspecified) | 12.97% | -3.64% | -2.32% | 24.05% | 18.6% | -16.02%
